Columns and labels:
[1] = molecular target: U5 small nuclear ribonucleoprotein TSSC4 (UniProt Q9Y5U2); assay: cross-linking mass spectrometry
[2] = molecular target: CD2 antigen cytoplasmic tail-binding protein 2 (UniProt O95400); assay: cross-link between two proteins; cross-linking mass spectrometry
[3] = molecular target: U5 small nuclear ribonucleoprotein 40 kDa protein (UniProt Q96DI7); assay: as above
[4] = molecular target: Pre-mRNA-processing-splicing factor 8 (UniProt Q6P2Q9); assay: as above
[5] = molecular target: Thioredoxin-like protein 4A (UniProt P83876); assay: as above
Chain of Thioredoxin-like protein 4A (P83876 whole entry): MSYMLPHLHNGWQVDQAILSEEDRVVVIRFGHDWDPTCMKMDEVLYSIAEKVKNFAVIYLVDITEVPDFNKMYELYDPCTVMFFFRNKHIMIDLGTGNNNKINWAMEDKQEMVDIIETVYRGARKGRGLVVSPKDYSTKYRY

Chain of U5 small nuclear ribonucleoprotein 40 kDa protein (Q96DI7 whole entry): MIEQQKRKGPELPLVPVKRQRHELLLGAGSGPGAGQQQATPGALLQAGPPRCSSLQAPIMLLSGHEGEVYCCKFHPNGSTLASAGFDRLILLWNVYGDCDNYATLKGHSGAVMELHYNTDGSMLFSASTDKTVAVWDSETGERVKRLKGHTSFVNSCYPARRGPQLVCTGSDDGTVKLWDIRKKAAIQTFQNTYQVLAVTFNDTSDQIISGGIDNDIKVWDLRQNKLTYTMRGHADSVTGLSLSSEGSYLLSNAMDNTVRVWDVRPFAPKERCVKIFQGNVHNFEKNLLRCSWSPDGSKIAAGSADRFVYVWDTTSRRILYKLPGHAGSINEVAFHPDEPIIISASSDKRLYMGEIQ
Chain of U5 small nuclear ribonucleoprotein TSSC4 (Q9Y5U2 whole entry): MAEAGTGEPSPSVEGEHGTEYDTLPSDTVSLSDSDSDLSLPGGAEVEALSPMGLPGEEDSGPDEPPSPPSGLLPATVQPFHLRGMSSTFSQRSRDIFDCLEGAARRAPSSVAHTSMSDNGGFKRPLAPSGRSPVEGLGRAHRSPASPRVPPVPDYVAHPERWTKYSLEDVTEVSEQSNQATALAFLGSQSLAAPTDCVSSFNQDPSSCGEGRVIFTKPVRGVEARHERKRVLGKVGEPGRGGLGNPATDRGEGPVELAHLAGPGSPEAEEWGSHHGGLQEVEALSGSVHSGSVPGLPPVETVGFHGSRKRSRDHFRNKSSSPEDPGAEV
Chain of CD2 antigen cytoplasmic tail-binding protein 2 (O95400 whole entry): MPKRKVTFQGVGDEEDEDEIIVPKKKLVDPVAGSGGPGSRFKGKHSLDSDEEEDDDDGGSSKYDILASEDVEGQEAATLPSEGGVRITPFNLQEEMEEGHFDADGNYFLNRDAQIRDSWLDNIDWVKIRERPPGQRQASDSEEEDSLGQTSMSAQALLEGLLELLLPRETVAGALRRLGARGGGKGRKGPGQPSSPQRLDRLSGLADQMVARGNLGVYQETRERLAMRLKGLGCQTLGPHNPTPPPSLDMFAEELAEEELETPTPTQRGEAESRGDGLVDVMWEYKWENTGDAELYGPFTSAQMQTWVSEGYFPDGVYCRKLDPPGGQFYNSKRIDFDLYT

U5 small nuclear ribonucleoprotein 200 kDa helicase, O75643
listed as a hit [1]: yes

Pre-mRNA-processing factor 6, O94906
listed as a hit [2]: yes | listed as a hit [3]: yes

CD2 antigen cytoplasmic tail-binding protein 2, O95400
listed as a hit [4]: yes | listed as a hit [5]: yes | listed as a hit [3]: yes
